# Bioassay records as filed in PubChem BioAssay.
# PLC-gamma1 inh – inhibitors of human phospholipase C gamma1; purified PLC-gamma1, fluorogenic substrate, fluorescence; inhibition, % at 12.2 µM; actives 0.84% (n = 370,000); AID 720700; in the data active = inhibition above about 9.5%
# ADAM17 inh – ADAM17 inhibition, QFRET primary screen; AID 720648; actives 0.83% (n = 370,000); recombinant ADAM17, EDANS/DABCYL FRET peptide cleavage; P78536; inhibition, % at 6.95 µM;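 active = inhibition above the mean of compounds lying between control limits plus 3 SD, set per campaign, cut at about 8.5% in these data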;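 note: 0% = DMSO-only wells as the low control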
# ADAM10 inh – inhibits human ADAM10; AID 720582; O14672; actives 0.62% (n = 370,000); recombinant ADAM10, EDANS/DABCYL FRET peptide cleavage, 3 h; inhibition, % at 7 µM;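 active = inhibition above a per-campaign cutoff equal to the mean of compounds falling between control-based bounds plus 3 SD, cut at about 20% in these data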;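 note: 0% = DMSO wells while the 100% control is not disclosed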
# Target sequence (O14672 214-748 limits assumed): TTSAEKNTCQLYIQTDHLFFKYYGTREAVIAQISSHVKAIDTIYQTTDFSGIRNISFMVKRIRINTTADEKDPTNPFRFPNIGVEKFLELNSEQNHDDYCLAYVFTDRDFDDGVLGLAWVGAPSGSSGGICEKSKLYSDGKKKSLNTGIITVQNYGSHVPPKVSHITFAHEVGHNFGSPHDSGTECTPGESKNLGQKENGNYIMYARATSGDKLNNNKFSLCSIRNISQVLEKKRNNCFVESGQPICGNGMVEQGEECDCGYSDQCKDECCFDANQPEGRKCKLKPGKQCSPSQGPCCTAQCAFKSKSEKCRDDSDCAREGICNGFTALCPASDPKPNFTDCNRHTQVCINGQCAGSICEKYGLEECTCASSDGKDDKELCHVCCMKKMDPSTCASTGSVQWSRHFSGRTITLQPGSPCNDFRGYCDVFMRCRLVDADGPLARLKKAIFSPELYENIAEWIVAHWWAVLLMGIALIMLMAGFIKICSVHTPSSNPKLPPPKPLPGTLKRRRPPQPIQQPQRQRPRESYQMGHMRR
# PLCb3 inh – inhibitors of human phospholipase C beta3; actives 0.18% (n = 370,000); Purified PLC-beta3, fluorogenic substrate, fluorescence; inhibition, % at 12.2 µM; AID 720704; Q01970; in the data active = inhibition above about 11%;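 note: 0% = median of compound wells on plate and 100% = full blocker control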
# KLK7 zymogen act – proKLK7 (human) activation, primary screen. purified proKLK7, EDANS-DABCYL substrate fluorescence; 100% is mature enzyme control, 0% vehicle. activation, % at 7 µM. actives 0.9% (n = 370,000). AID 652039;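 active = activation above the mean of all tested compounds plus 3 SD, computed per campaign excluding outliers beyond control limits, cut at about 13% in these data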
# ADAM10 confirm – confirmation of inhibitors of human ADAM10 | actives 1% (n = 2,100) | shares compounds with ADAM10 inh | inhibition, % at 6.95 µM | ADAM10 QFRET peptide cleavage, EDANS fluorescence;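 active = inhibition above about 20% chosen separately for each screening run, limit read from the data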;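 note: 0% = DMSO wells and 100% = marimastat wells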
# ADAM17 ctr – inhibits human ADAM17 in ADAM10 exosite counter-screen. shares compounds with ADAM10 inh. ADAM17 QFRET peptide cleavage, EDANS fluorescence. inhibition, % at 6.95 µM. actives 0.5% (n = 2,100). AID 743214;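 active = mean triplicate inhibition above the solvent-only control wells' mean plus 3 SD, cut at about 12% in these data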;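 note: 0% = DMSO wells and 100% = marimastat wells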
# * marks the source's active call; other numbers are inactive results; i = inactive; nt = no result shown. Rows were chosen to be rich in hits. Some 2.9% of all compounds tested hit in one or more screens of this group.
SMILES,PLC-gamma1 inh,ADAM17 inh,ADAM10 inh,PLCb3 inh,KLK7 zymogen act,ADAM10 confirm,ADAM17 ctr
CCOc1ccc(CCN2C(=S)N([C@@H](Cc3ccc(O)cc3)CN3CCC[C@@H]3CN3C(=S)NC[C@@H]3CC(C)C)C[C@@H]2Cc2ccccc2)cc1,0,4,21*,-3,0,12,5
Cn1c(=O)c2cc(NC(=S)NCc3ccccc3F)ccc2n1Cc1ccc(F)cc1,i,-480,i,i,-3,nt,nt
O=C(COC(=O)c1cc(-c2cccs2)nn1-c1ccccc1)Nc1ccc(Cl)c([N+](=O)[O-])c1,3,7,21*,2,0,6,2
CC(=O)OCc1nc2ccccc2s1,0,0,-3,2,0,nt,nt
Cc1ccc(C(=O)Oc2cccc(NC(=O)c3ccco3)c2)cc1S(=O)(=O)N1CCC(C)CC1,-3,7,13,-3,0,nt,nt
COc1ccc([C@@H]2[C@@H]3C(=O)N(C(C)(C)C)C(=O)[C@@H]3[C@]3(Cc4ccccc4)C(=O)N(c4ccc(OC)cc4)C(=O)N23)cc1,3,2,23*,3,0,1,0
CCc1ccc2c(CN3CCN(S(=O)(=O)c4cccs4)CC3)cc(=O)oc2c1,8,6,21*,10,-1,3,0
COc1cccc(NC(=O)C2(C)CCN2C(=O)Cc2ccc(-c3ccccc3)cc2)c1 (stereo not drawn),-1,8,25*,-4,0,6,2
S=C(NCc1cccc(Cl)c1)OC1CCC12CCC(c1ccccc1)CC2 (stereo not drawn),-1,3,6,1,1,nt,nt
COc1ccc(/C=N/NC(=O)c2ccn[nH]2)cc1COc1ccc(Cl)cc1,1,7,20*,-4,0,5,3
COC(=O)[C@]1(CC(C)C)N[C@H](c2ccc(-c3cccc(Cl)c3)cc2)[C@@H]2C(=O)N(C)C(=O)[C@@H]21,3,6,23*,3,1,8,2
O=C(Nc1ccc(S(=O)(=O)Nc2nccs2)cc1)/C(=C/c1ccccc1Cl)NC(=O)c1ccccc1,2,8,32*,-4,0,1,0
CCCc1ccc(Oc2cn[nH]c2-c2ccc(O)cc2O)cc1,5,6,22*,2,0,7,2
C=CCN1C(=O)[C@@H](CC(=O)NCC2CCCCC2)[C@]2(C(=O)OCC)CCCCC/C=C/12,7,3,2,6,0,nt,nt
CCCCC(=O)N1CCCC(c2nc3c(nnn3Cc3cc(C)ccc3C)c(=O)[nH]2)C1 (stereo not drawn),-6,-3,88*,0,0,0,0
CCN1CCCC1CNCc1cc(OC)c(OC)c(OC)c1 (stereo not drawn),1,-3,-5,2,-1,nt,nt
C[C@H](CO)N1C[C@H](C)[C@@H](CN(C)C(=O)Nc2ccnc(N3CCOCC3)c2)OCc2cn(nn2)CCCC1=O,-3,-8,-16,-4,0,nt,nt
Cc1ccc(C)c(S(=O)(=O)N2CCC(c3nc4c(nnn4Cc4ccc5c(c4)OCCO5)c(=O)[nH]3)CC2)c1,3,5,24*,-5,0,11,3
CCCOc1ccc(N2C(=O)CC(S/C(N)=N/N=C(\C)c3cccs3)C2=O)cc1 (stereo not drawn),3,-4,14,2,0,nt,nt
Oc1ccc(C[C@H]2CNC(=S)N2CC2CCCN2C[C@H](Cc2ccccc2)N2C[C@H](Cc3ccc(O)cc3)N(CC3CCCCC3)C2=S)cc1 (stereo partly drawn),5,4,25*,6,0,15,6
Oc1ccc(Cl)cc1-c1cc(-c2ccccc2Cl)[nH]n1,1,3,5,2,0,nt,nt
CCNC(=O)OCc1cn(-c2ccccc2)nn1,2,0,4,3,0,nt,nt
Cn1c(COc2ccccc2)nnc1SCC(=O)Nc1ccccc1-c1ccccc1,-1,5,-3,2,1,nt,nt
S=C(Nc1ccc(Oc2ccccc2)cc1)N1CCN(c2ccccn2)CC1,0,5,22*,2,0,2,-1
CSc1ccc(CN2CCCC(CO)(Cc3ccccc3)C2)cc1 (stereo not drawn),2,0,9,1,0,nt,nt
SMILES,PLC-gamma1 inh,ADAM17 inh,ADAM10 inh,PLCb3 inh,KLK7 zymogen act,ADAM10 confirm,ADAM17 ctr
CC(C)(C)OC(=O)NCc1cc(F)ccc1/C=C/S(=O)(=O)NCc1ccccc1,-3,0,1,1,0,nt,nt
Cc1ccc(S(=O)(=O)Nc2cccc(C(=O)N3CCN(c4ccccc4O)CC3)c2)cc1F,0,3,20*,-15,0,-1,1
COc1ccc(NC(C)C(=O)Nc2ccc(C(C)(C)C)cc2)cc1Cl (stereo not drawn),-1,7,27*,0,0,7,1
COc1cc(/C=N/NC(=O)c2cc(-c3cccc(OC(C)C)c3)nc3ccccc23)ccc1O,-7,7,28*,-13,-1,9,4
O=C(NC(c1ccc(Cl)cc1)c1ccsc1)C1CCN(Cc2ccc(Oc3ccccc3)cc2)CC1 (stereo not drawn),-1,3,5,1,0,nt,nt
C=CC[C@H]1c2ccccc2[C@H]2N3N=Cc4ccccc4[C@H]3[C@H](CCCC)C(=O)N2N1C(=O)c1ccccc1,-3,-2,1,2,0,nt,nt
N#Cc1c(N)[nH]c2ccc(Sc3ccccc3)cc12,2,1,25*,3,0,3,2
CC(C)(C)OC(=O)NCc1cc2c(cc1/C=C/S(=O)(=O)NCc1ccc(F)cc1)OCO2,-5,-13,-44,-8,0,nt,nt
COc1cccc(Cn2ncc3c4sc(S(C)=O)cc4n(C)c3c2=O)c1 (stereo not drawn),2,-7,-11,-2,nt,nt,nt
O=C(NC(=S)NCc1ccccc1)c1cccc(Cl)c1,5,8,20*,4,0,6,1
Cc1ccc(/C=N\NC(=O)CN2CCN(S(=O)(=O)c3ccc(Br)cc3)CC2)s1,-3,0,-2,-4,0,nt,nt
COC(=O)[C@H](CC(C)C)N1Cc2nnn(CC3CCCCC3)c2-c2ccccc2S1(=O)=O,0,0,4,4,1,nt,nt
COc1cccc(C(NC(C)=O)c2nc(-c3csc4ccccc34)cs2)c1 (stereo not drawn),-1,3,8,0,0,nt,nt
Cc1occc1-c1nnc(SCC(=O)Nc2ccccn2)n1-c1ccccc1,3,2,1,1,1,nt,nt
Nc1nc(-c2ccc(Cl)cc2)c(S(=O)(=O)c2ccccc2)s1,1,8,20*,-1,0,0,0
COc1ccccc1C1=NC(c2ccc(C)cc2)N=C1C (stereo not drawn),6,6,95*,3,1,0,0
